Results filed as inconclusive are left out. Where a call stands in place of a potency, no number is given. Active and inactive are the calls of the source. Calls follow the shape of the dose curve; as a rule, active = well fitted inhibition curve with a large enough effect; inconclusive = small, poorly fitted or top-dose-only effect; inactive = flat fitted curve, though single readings scatter.

This assay deals with GB4. Put plainly: qHTS profiling for inhibitors of Plasmodium falciparum proliferation (AID 504749). Also: nearly all actives have a fitted effect of over 60% in size. To be noted: P. falciparum in erythrocytes, SYBR Green DNA, 72 h; series mostly up to 28.7 µM. A digest of the protocol: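 P. falciparum-infected erythrocytes (0.3% parasitemia, 2.5% hematocrit) incubated with compound 72 h at 37 C, 5% CO2. Parasite DNA detected by SYBR Green after lysis, overnight at room temperature; normalised to 0.29 uM artemisinin and DMSO.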
For orientation: qHTS replaces the single test concentration by a dilution series.
In the case of `CC(C)C(=O)Nc1ccc([N+](=O)[O-])c(C(F)(F)F)c1`, the Potency result is “inactive”.

Take `NC(=O)NO`: the Potency result was “inactive”.

Turning to `CCOC(=O)C(C)(C)Oc1ccc(Cl)cc1`, the Potency entry was “inactive”.

In the case of `CC(CCc1ccc(O)cc1)NCCc1ccc(O)c(O)c1` (configuration not stated), the Potency result was “inactive”.

Turning to `Cc1cn([C@H]2C[C@H](N=[N+]=[N-])[C@@H](CO)O2)c(=O)[nH]c1=O`, the Potency result was “inactive”.

As to `Cc1cc(C(C)(C)C)c(O)c(C)c1CC1=NCCN1`, the Potency result is “inactive”.

Take `NS(=O)(=O)c1cc2c(cc1Cl)NCNS2(=O)=O`: the Potency result was “inactive”.

On to `CCOC(=O)c1ncn2c1CN(C)C(=O)c1cc(F)ccc1-2`, for which the Potency result was “inactive”.

As for `COC(=O)Nc1nc2ccc(C(=O)c3cccs3)cc2[nH]1`, the Potency result is “inactive”.

As to `Clc1ccc2nsnc2c1NC1=NCCN1`, the Potency entry was “inactive”.

`Cn1c(=O)c2c(ncn2C)n(C)c1=O`: the Potency result was “inactive”.

As for `CC(C)Cc1ccc(C(C)C(=O)O)cc1` (configuration not stated), the Potency result was “inactive”.

For the molecule `Cn1cnc2c1c(=O)[nH]c(=O)n2C`, the Potency entry was “inactive”.

As for `Cn1c(=O)c2[nH]cnc2n(C)c1=O`, the Potency result was “inactive”.

Regarding `NCCCCCC(=O)O`, the Potency result is “inactive”.

Consider `CC(C)(Oc1ccc(C2CC2(Cl)Cl)cc1)C(=O)O` (configuration not stated), for which the Potency entry was “inactive”.

Consider `CN1C(C(=O)Nc2ccccn2)=C(O)c2ccccc2S1(=O)=O`, for which the Potency entry was “inactive”.

Turning to `N[C@@H](Cc1c[nH]c2ccc(O)cc12)C(=O)O`, the Potency result is “inactive”.

Consider `COc1cc2c(c(OC)c1OC)-c1ccc(OC)c(=O)cc1[C@@H](NC(C)=O)CC2`, for which the Potency entry was “inactive”.

As for `Cc1cnc(C(=O)NCCc2ccc(S(=O)(=O)NC(=O)NC3CCCCC3)cc2)cn1`, the Potency entry is “inactive”.

As to `CN1CCN2c3ccccc3Cc3ccccc3C2C1` (configuration not stated), the Potency entry was “inactive”.

Turning to `Nc1nnc(-c2cccc(Cl)c2Cl)c(N)n1`, the Potency result is “inactive”.
